Experimental data taken from the supplement of paper PMC6555819.

These sequences were tested on PPARg DBDmut:RXRa IVT, anti-PPARg (DBD mutation: PPARg1 K132A/R137A, NR concentration 270 nM, RXRa partner concentration 90 nM) (assay: PBM binding z-score (relative to random genomic background probes); higher = stronger binding; sequences stand for … in GC…GCGATTGACAGCGTAGAATGAAGG).
How it was run: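 Binding z-scores take random background probes as their reference. They come from custom Agilent 4×180K protein-binding microarrays incubated 1 h with ligand-free nuclear receptor dimers, with antibodies against each partner (one per run) detecting binding. Scanned fluorescence was regression-normalized.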
In the case of CCTTACGGGACACTGACAGGTTATAGCATTTGGA, the PBM binding z-score is reported as 0.162.
AGAACGAGGGCAATGAGTTGAGAGCACGGGTGGC showed a PBM binding z-score of 0.608.
CCTGCTAGGTCAATGGTCGGCTAAAGCAGCTCGC showed a PBM binding z-score of -0.289.
CCGACTGGGGCTAAGGTTACCATACTCAGTACGA was tested, and the PBM binding z-score was -0.549.
Sequence CTTCCAAGGTCAATGCTAGGTCAGTGAAAGCATT has a PBM binding z-score of 1.
For CATACTGGGCCAAAGGTCATTGATTCCAATGCTC, the PBM binding z-score was 1.88.
AGAACGAGGGCACGCTGAGTTGCTAGCAGAGTAG gave a PBM binding z-score of -0.0983.
CCTCGGAGGACCACAGGAGGTCAGAGCTGCCAGA gave a PBM binding z-score of -0.752.
In the case of AGTCAAAGTTCAGGACGAGGTTACGTAAAGCACG, the PBM binding z-score is reported as 0.501.
For TCTAGTTGGTCACGGACGTCACACACGACGGGTA, the PBM binding z-score was 1.1.
With TAGCCTAGGTCATTGCGCCAGTATAGTACGCATC the PBM binding z-score was 1.15.
Sequence TCTTTTAGATCAAGCAGGTTAAGAAAGCCTGAGT has a PBM binding z-score of 0.997.
For CATACAGGGTCAGCTAGGCCACAGTAGGGACGGC, the PBM binding z-score was 0.893.
GCTAGTTGGTCAGTAAAAGGTCACACGCCGGTCG was tested, and the PBM binding z-score was -0.186.
Sequence ACAGACAAGTGAGTGAAGGTAACTCAGCTGGACG has a PBM binding z-score of 0.174.
CCTACTGGGCCATTCAGAGGTCTTTGATCATATG was tested, and the PBM binding z-score was -0.147.
With CCGACTGGGGTAGAAAGGTTACCATACCATCCGG the PBM binding z-score was -1.23.
CCGACTGGGGCATAAGGTTAGCATAAGCCAGCCC gave a PBM binding z-score of -1.39.
In the case of CGTCAAAGTTCCACTAAGGTAACGTAAAGCACGC, the PBM binding z-score is reported as -0.504.
For CCGACTGGGGCAGATAGGTTACCATACCATCCGG, the PBM binding z-score was -1.44.
Sequence CATACAGGGTCAGCTAGGCGAGAGTAGGGACGGC has a PBM binding z-score of 0.279.
Work on GGAACGAGGGCAAGTTGATCGCAGAGTTTGATGG yielded a PBM binding z-score of 0.162.
ACAGACAGGTGATGAAGCTAACTCAGGCTATCAT was tested, and the PBM binding z-score was 0.338.
GCATATAGGTAATACAAGGTAAAAGTCCGATTGT gave a PBM binding z-score of 0.397.
With TCTGGGAGGACACGAAAGGTCAGAGCTCGACATC the PBM binding z-score was 0.0227.
CCGACTGGGGCAAAGTTACCATAACGCACAGCCA gave a PBM binding z-score of -0.241.
With AGAATGAGGTTAAGATGAGGGAAACAGAATACAT the PBM binding z-score was 1.61.
For ATATGTAGATTATCGGGTCATTCAGTTTGCGCAT, the PBM binding z-score was 1.49.
TCATATTGGTAAAGGTGAAAGTCGAACGATATGA was tested, and the PBM binding z-score was 0.994.
TCTCGGAGCACACGAAGGTCAGAGCTTTCCAGAG showed a PBM binding z-score of -0.909.
For CAAACTAGGTCAAGAGATCAAAGTCCGCTTCCCG, the PBM binding z-score was 2.03.
For ATCGAAAGGTCGAGGGTGAGTATACCCACCCGAA, the PBM binding z-score was 0.623.
CAGCCTAGGTCAGGGCCAGTATTGGAGGAACGTT gave a PBM binding z-score of -1.49.
ATCGAAAGGTCGAAGGTGAGTGTACCCACCCGAA was tested, and the PBM binding z-score was 1.7.
For CGAACTAGGTTAAGGACAGTGAATCTCCGCACGC, the PBM binding z-score was 0.439.
For TCATATAGGTAATACAGGTGAAAGCCGGCATCTA, the PBM binding z-score was 1.75.
Sequence CCTGCTAGGTCATCGTCAGCTAATCTACAGTATG has a PBM binding z-score of -0.277.
For TCTTGGAGATCAACAGGAGGTTAAGAAAGATCGA, the PBM binding z-score was 0.0727.
With GCGACTGGGGCAAAGCAGGTTACCATAAGGTTGG the PBM binding z-score was -0.534.
In the case of TAGCCTAGGTCATGGACCAGTATACCACGCGAAC, the PBM binding z-score is reported as 0.484.
